# In PubChem BioAssay:
# Values without a mark were called inactive. For some assays here: Potency and affinity values are given separately. Activity calls are given as the source filed them. Unless noted, no rule for the calls is given here.
# Assays:
# [1] = antimalarial activity against Dd2 strain (AID 2302;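 active = growth inhibition above 50% at the single 2 µM test dose, taken to imply half-maximal potency below 2 µM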;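 also: 0% = DMSO untreated growth and 100% = chloroquine plus artemisinin killed control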); conditions: P. falciparum Dd2 in RBCs, LDH growth readout, 72 h; at 2 µM; hits give high values
# [2] = human hepatoma cell viability loss – ATP luminescence, cytotoxicity control for P. falciparum antimalarial project, primary screen (AID 2303;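 active = inhibition above 50%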;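 also: 0% = DMSO wells and 100% = digitonin-killed cells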); conditions: HepG2 viability, 24-48 h, at 10 µM, hits give high values
# [3] = molecular target: L-lactate dehydrogenase (Plasmodium falciparum (isolate CDC / Honduras)) (UniProt Q27743); assay: PfLDH activity inhibition – cell lysate, 3D7 strain, counter-screen for P. falciparum growth inhibition project (AID 2304);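 also: 0% = vehicle and 100% = reference inhibitor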; conditions: P. falciparum 3D7 crude extract, LDH APAD/NBT absorbance; at 2 µM; hits give high values
# [4] = inhibition of 3D7 malaria parasite growth – strain 3D7 (AID 2306);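 also: 0% = DMSO wells and 100% = chloroquine plus artemisinin control wells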; conditions: P. falciparum 3D7 erythrocytic growth, LDH absorbance, 72 h; at 2 µM; hits give high values
# [5] = molecular target: Plasmodium falciparum protein kinase 6 (PK6, PF3D7_1337100) (UniProt Q8IDW1); assay: PfPK6 kinase inhibitors, biochemical, TCAMS library (AID 1159586); conditions: recombinant PfPK6, Kinase-Glo ATP depletion luminescence
# [6] = molecular target: Protein kinase 7 (PK7), Plasmodium falciparum 3D7 (PF3D7_0213400) (UniProt Q7YTF7); assay: inhibition of Plasmodium PK7 catalytic activity – biochemical, TCAMS antimalarial set, Kinase-Glo luminescence (AID 1159587); conditions: recombinant PfPK7, Kinase-Glo ATP depletion luminescence
# [7] = molecular target: Calcium-dependent protein kinase 4 (Plasmodium falciparum (isolate 3D7)) (UniProt Q8IBS5); assay: PfCDPK4 kinase inhibitors, biochemical, TCAMS library (AID 1159588; cut-off not given, nearly all actives have IC50 up to about 0.91 µM); conditions: recombinant PfCDPK4, Kinase-Glo ATP depletion luminescence
# Chain of Calcium-dependent protein kinase 4 (Plasmodium falciparum (isolate 3D7)) (Q8IBS5 whole entry, looked up): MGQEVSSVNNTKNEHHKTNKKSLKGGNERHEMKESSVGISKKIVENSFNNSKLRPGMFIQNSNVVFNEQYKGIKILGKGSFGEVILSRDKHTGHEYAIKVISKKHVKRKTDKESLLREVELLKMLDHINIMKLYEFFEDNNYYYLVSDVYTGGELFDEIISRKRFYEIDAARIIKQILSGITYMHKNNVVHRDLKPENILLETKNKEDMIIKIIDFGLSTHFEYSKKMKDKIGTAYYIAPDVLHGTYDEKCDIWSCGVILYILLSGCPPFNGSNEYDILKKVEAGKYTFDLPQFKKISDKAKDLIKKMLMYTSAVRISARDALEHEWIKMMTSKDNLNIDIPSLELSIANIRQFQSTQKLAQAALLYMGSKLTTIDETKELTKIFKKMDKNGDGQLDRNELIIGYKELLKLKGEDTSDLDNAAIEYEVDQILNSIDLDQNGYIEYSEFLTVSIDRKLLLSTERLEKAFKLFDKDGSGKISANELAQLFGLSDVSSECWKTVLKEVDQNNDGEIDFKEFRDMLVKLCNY
# Chain of Protein kinase 7 (PK7), Plasmodium falciparum 3D7 (PF3D7_0213400) (Q7YTF7 1-343): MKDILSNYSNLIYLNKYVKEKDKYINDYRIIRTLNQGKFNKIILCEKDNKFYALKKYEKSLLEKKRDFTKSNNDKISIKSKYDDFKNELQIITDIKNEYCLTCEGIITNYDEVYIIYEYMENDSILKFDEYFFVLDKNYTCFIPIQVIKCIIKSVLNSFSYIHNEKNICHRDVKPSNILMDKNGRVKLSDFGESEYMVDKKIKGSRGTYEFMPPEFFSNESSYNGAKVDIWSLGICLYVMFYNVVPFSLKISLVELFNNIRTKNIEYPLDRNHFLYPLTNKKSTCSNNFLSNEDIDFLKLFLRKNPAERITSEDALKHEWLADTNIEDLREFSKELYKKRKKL
# Chain of L-lactate dehydrogenase (Plasmodium falciparum (isolate CDC / Honduras)) (Q27743 whole entry, looked up): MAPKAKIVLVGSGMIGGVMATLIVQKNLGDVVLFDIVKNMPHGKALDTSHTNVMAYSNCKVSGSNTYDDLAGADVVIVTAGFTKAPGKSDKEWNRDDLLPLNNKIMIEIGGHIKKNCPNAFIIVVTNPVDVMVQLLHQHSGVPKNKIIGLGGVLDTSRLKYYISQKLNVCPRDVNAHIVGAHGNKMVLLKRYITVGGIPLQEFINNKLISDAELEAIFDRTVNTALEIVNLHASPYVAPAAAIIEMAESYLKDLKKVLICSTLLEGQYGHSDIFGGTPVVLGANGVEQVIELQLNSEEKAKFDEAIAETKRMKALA
# Chain of Plasmodium falciparum protein kinase 6 (PK6, PF3D7_1337100) (Q8IDW1 1-305): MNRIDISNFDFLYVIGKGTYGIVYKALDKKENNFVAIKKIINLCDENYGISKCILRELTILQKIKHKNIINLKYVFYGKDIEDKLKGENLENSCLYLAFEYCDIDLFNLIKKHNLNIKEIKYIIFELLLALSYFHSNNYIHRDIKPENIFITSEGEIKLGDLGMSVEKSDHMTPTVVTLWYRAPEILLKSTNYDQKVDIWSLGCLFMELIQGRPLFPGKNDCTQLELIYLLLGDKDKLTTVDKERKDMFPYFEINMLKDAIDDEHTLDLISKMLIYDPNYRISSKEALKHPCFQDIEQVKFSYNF
SMILES,growth inhibition [1],inhibition [2],inhibition [3] [%],growth inhibition [4],outcome [5],outcome [6],outcome [7]
CN1CCN(Cc2cccc(Nc3nccc(Nc4ccc(Oc5ccccc5)cc4)n3)c2)CC1,80% (active),30%,2,97% (active),inactive,inactive,inactive
NS(=O)(=O)c1cccc(Nc2nccc(-c3c(-c4cccc(NC(=O)c5c(F)cccc5F)c4)nn4ccccc34)n2)c1,97% (active),81% (active),2,98% (active),inactive,inactive,–
CN(C)Cc1ccc(-c2ccc3c(Nc4ccc(Oc5ccccn5)cc4)ccnc3c2)o1,100% (active),18%,1,101% (active),inactive,inactive,inactive
CC(C)(CN)c1nc(-c2ccc(Br)c(O)c2)c(-c2ccncc2)[nH]1,97% (active),31%,0,96% (active),inactive,inactive,inactive
O=C(NCCN1CCCC1)c1cccc(Nc2nccc(Nc3ccc(Oc4ccccc4)cc3)n2)c1,18%,33%,-3,100% (active),inactive,inactive,inactive
COCCNCc1cccc(-c2ccc3c(Nc4ccc(Oc5ccccc5)cc4)ccnc3c2)c1,99% (active),25%,2,101% (active),inactive,inactive,inactive
CCn1c(-c2nonc2N)nc2c(-c3cccc(NC(=O)Nc4cccc(C(F)(F)F)c4)c3)ncc(OCCCN)c21,70% (active),21%,2,95% (active),inactive,inactive,–
CC(C)(CNCc1ccc(F)c(F)c1)c1nc(-c2ccc(Cl)c(O)c2)c(-c2ccnc(N)n2)[nH]1,79% (active),41%,-4,99% (active),inactive,inactive,inactive
CCn1c(-c2nonc2N)nc2c(-c3cccc(NC(=O)Nc4ccc(C(F)(F)F)cc4)c3)ncc(OCCCN)c21,63% (active),36%,6,94% (active),inactive,inactive,–
CCn1c(-c2nonc2N)nc2c(-c3ccc(CO)o3)ncc(OCCCN)c21,97% (active),-12%,-3,93% (active),inactive,inactive,inactive
O=C(Nc1cccc(-c2nn3ccccc3c2-c2ccnc(Nc3cccc(-c4cnco4)c3)n2)c1)C1CCCCC1,99% (active),71% (active),-4,95% (active),inactive,inactive,–
NCCCNc1nc(Nc2cccc(C(N)=O)c2)c2c(=O)[nH]ccc2n1,49%,9%,-3,99% (active),inactive,inactive,–
CC(C)(NCc1ncc[nH]1)c1nc(-c2ccc(Cl)c(O)c2)c(-c2ccncc2)[nH]1,97% (active),42%,3,95% (active),inactive,inactive,inactive
CC(c1cccc(Nc2nccc(-c3c(-c4cccc(NC(=O)c5c(F)cccc5F)c4)nn4ccccc34)n2)c1)S(C)(=O)=O (stereo unspecified),99% (active),76% (active),-6,98% (active),inactive,inactive,–
CCn1c(-c2nonc2N)nc2c(-c3cccc(NC(=O)Nc4ccc(C#N)cc4)c3)ncc(OCCCN)c21,80% (active),1%,0,85% (active),inactive,inactive,–
O=C(NCC(c1ccc(C(F)(F)F)cc1)N1CCCC1)c1cc(-c2ccncc2)c(-c2cccc(O)c2)o1 (stereo unspecified),53% (active),9%,0,95% (active),inactive,inactive,–
Cn1cc(-c2ccnc3[nH]c(-c4cccc(CNC5CCC(O)CC5)c4)cc23)cn1 (stereo unspecified),82% (active),48%,2,95% (active),–,inactive,inactive
CNC(=O)c1ccccc1Nc1nc(Nc2ccc(N3CCOCC3)cc2)ncc1Cl,97% (active),75% (active),-3,97% (active),–,inactive,inactive
COc1ccc(Nc2ncc3c(-c4cccc(NC(=O)Cc5ccc(O)cc5)c4)c[nH]c3n2)cc1OC,99% (active),48%,-2,102% (active),–,inactive,inactive
COc1ccc(Nc2ncc(Cl)c(Nc3cccnc3C(N)=O)n2)cc1N1CCN(C)CC1,97% (active),77% (active),6,95% (active),–,inactive,inactive
CN(C)Cc1cccc(-c2cc3c(-c4cnn(C)c4)c(Cl)cnc3[nH]2)c1,21%,75% (active),-5,96% (active),–,inactive,inactive
Cc1csc(-c2ncc(OC[C@@H](N)Cc3ccccc3)cc2-c2ccc3n[nH]c(C)c3c2)c1,35%,48%,4,98% (active),inactive,inactive,–
CCn1c(-c2nonc2N)nc2c(-c3cccc(NC(=O)Nc4ccccc4Cl)c3)ncc(OCCCN)c21,74% (active),2%,-4,99% (active),inactive,inactive,–
